Data as given in PubChem BioAssay AID1851 (National Center for Advancing Translational Sciences (NCATS), 2009).
Values joined by “and” are separate entries in the source; they are usually repeats but may differ in a detail not shown here. Equal values may be shown once. Hit rate of the full screen: of about 16,000 compounds, about 5,700 (36%) were called active. Roughly 24% stayed inconclusive and do not appear here. The call rests on the fitted dose curve; in most records, active means well fitted curve in the direction sought with a large enough effect; inconclusive means small, poorly fitted or top-dose-only effect, or effect the other way; inactive means no such curve, though single readings can be large or run the other way. This is one part of the list. More than one record can exist for a structure, and the calls need not agree.

Molecular target: Cytochrome P450 1A2 (Homo sapiens) (UniProt P05177)
Experiment: Cytochrome panel assay with activity outcomes
Conditions: recombinant CYP, pro-luciferin dealkylation, luminescence, p450-cyp1a2; series mostly up to 57.1 µM
On the % scale 0 is the no-effect control and ±100 the full control effect.

Sequence of Cytochrome P450 1A2 (Homo sapiens) (P05177 whole entry, looked up): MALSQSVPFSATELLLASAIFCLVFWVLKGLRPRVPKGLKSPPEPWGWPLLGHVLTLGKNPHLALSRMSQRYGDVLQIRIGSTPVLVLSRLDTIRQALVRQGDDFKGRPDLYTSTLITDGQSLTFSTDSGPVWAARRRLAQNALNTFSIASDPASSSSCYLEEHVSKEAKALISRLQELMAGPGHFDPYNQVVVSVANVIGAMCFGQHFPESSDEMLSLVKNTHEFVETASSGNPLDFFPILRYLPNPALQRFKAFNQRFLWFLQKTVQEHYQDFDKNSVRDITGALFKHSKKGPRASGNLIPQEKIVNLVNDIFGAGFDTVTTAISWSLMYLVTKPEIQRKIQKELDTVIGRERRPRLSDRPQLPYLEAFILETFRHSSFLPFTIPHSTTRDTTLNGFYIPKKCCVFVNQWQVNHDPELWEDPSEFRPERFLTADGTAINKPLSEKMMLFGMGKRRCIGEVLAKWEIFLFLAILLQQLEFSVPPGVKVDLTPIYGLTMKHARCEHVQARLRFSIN

SMILES	AC50	activity, negative = inhibition
CNc1ccnc(-c2ccccc2C(F)(F)F)n1	12.6 µM (active)	
COc1ccc(C(=O)N2CCC3(CC2)CN(C(=O)NC(C)C)C3)cc1	inactive	
CN(C)Cc1ccccc1-c1nc(N2CCOCC2)c2ccccc2n1	20 µM (active)	
COc1ccc(CNc2nc(-c3cccc(NS(C)(=O)=O)c3)nc3ccccc23)c(OC)c1	15.8 µM (active)	
COc1ccc(-c2cc(C(=O)Nc3cnn(Cc4ccccc4C)c3)no2)cc1OC	inactive	
O=C(c1cc(C(F)(F)F)cc(C(F)(F)F)c1)N1CCC2(CC1)CCN(c1ccccn1)CC2	inactive	
C=CCc1ccccc1OC[C@H](O)CNC(C)C	3.16 µM (active)	
COCC(=O)N1CCC2(CCCN(C(=O)Nc3cccc(F)c3)C2)CC1	inactive	
Cc1ccc(NC(=O)C2CC(=O)n3c(nc4ccccc43)N2)cc1 (stereo unspecified)	inactive	
O=C(c1ccncc1)N1CCC[C@@]2(CCN(c3ncccn3)C2)C1	inactive	
Oc1cc2c(c(Cl)c1O)CCNC[C@H]2c1ccccc1	inactive	
Fc1ccc2c(c1)C1C=CCC1C(c1cc3c(cc1Br)OCO3)N2 (stereo unspecified)	0.891 µM (active)	
NCCCCNCCCN	inactive and 31.6 µM (active)	
O=[N+]([O-])c1c(NCCO)cc(Sc2nc3ccccc3s2)c2nonc12	1 µM (active)	
NC(N)=N/N=C(\c1ccc(Cl)cc1)C1CC1	0.794 µM (active)	
O=C(CCNC(=O)c1ccccc1)OCN1C(=O)c2ccccc2C1=O	2.24 µM (active)	
CC[C@]1(C)CC(=O)NC1=O	inactive	
O=c1c(Cl)c(N2CCN(S(=O)(=O)c3ccc(F)cc3)CC2)cnn1-c1cccc(Cl)c1	inactive	
COc1ccccc1S(=O)(=O)Nc1ccc(-c2nnc3n2CCCCC3)cc1	inactive	
O=C(Cc1ccccc1)Nc1nc2ccc(Cl)cc2c2nc(-c3ccco3)nn12	0.2 µM (active)	
CCSc1nc2ccccc2n1C(=O)/C=C\c1ccc(OC)c(OC)c1	6.31 µM (active)	
COc1ccc(/C=C/c2ccncc2)cc1	1.26 µM (active)	
O=C(CC1CCCCC1)N1CCC(c2nc(-c3ccc(S(=O)(=O)N4CCCC4)cc3)no2)CC1	inactive	
CC(=O)NC1=NN(c2ccccc2)C(=O)C1	inactive	

SMILES	AC50	activity, negative = inhibition
CCCN(CCC)CCNC(=O)C1CCCN(S(=O)(=O)c2ccc3c(c2)oc(=O)n3C)C1 (stereo unspecified)	inactive	
CN(C)CCCN1CC(C(=O)O)CC1=O (stereo unspecified)	inactive	
O=C(OCc1ccccc1)/C(=C/c1ccc(Cl)cc1)NC(=O)c1ccccc1Cl	0.891 µM (active)	
S=c1nc(-c2ccccc2)oc2c1CCCC2	0.562 µM (active)	
O=C(O)/C=C\C(=O)Nc1cccc2c1-c1ccccc1C2=O	2.51 µM (active)	
COc1ccc2[nH]cc(CCNc3ncncc3-c3ccccc3Cl)c2c1	0.631 µM (active)	
CCCN1C(=O)C2(/C(=C(\O)c3ccc4c(c3)OCCO4)C(=O)C(=O)N2CCCOC)c2ccccc21 (stereo unspecified)	inactive	
Cc1noc(C)c1-c1ccc2ncnc(NCc3cccnc3)c2c1	0.316 µM (active)	
COc1ccc(CNc2ncncc2-c2ccccc2OC)c(OC)c1	5.01 µM (active)	
C#CCN(C)Cc1ccccc1	inactive	
C[n+]1cc2c3c(ccc2c2ccc4cc5c(cc4c21)OCO5)OCO3	3.98 µM (active)	
C/C(CCN1CCc2nc(-c3ccccc3)c(-c3ccccc3)cc2C1)=N\OC[C@@H](O)[C@@H]1O[C@@H]2OC(C)(C)O[C@@H]2[C@H]1O		-5.51% [at 11.4 µM] (inactive)
Cc1nc2ncnn2c(C)c1CCC(=O)NCc1ccco1	inactive	
Nc1nc2n[nH]nc2c(=O)[nH]1	inactive	
CS(=O)(=O)N1CCC2(CCCN(C(=O)Nc3cccc(C#N)c3)C2)CC1	inactive	
Cn1nc(-c2ccccc2)c(C(=O)Nc2ccc(Cl)cc2)c1Cl	1.26 µM (active)	
O=C1C=C(NCCN2CCOCC2)CC(c2ccccc2)C1 (stereo unspecified)	inactive	
COCCn1c(=O)c(-c2cc(F)cc(F)c2)nc2cnc(N3CCNCC3)nc21	6.31 µM (active)	
CCOc1ccc(OCCOc2ncnc3ccccc23)cc1	12.6 µM (active)	
CN(C)CCC=C1c2ccccc2C=Cc2ccccc21	inactive	
Cc1c(NC(=O)CSc2nnnn2C)c(=O)n(-c2ccccc2)n1C	inactive	
O=C(/C=C\c1ccccc1)c1ccccc1O		-10.2% [at 11.4 µM] (inactive)
COc1cccc(NC(=O)COC(=O)c2c3c(nc4ccccc24)CCC(C)C3)c1 (stereo unspecified)	2.51 µM (active)	
Cc1ccc(CNCC(O)(c2ccc(F)cc2)c2ccc(F)cc2)cc1	inactive	

SMILES	AC50	activity, negative = inhibition
CC(C)CC(=O)N[C@H](C(=O)N[C@H](C(=O)N[C@@H](CC(C)C)[C@H](O)CC(=O)N[C@@H](C)C(=O)N[C@@H](CC(C)C)[C@H](O)CC(=O)O)C(C)C)C(C)C		1.07% [at 25.6 µM] (inactive)
COc1ccc(Oc2ncc3ncc(=O)n(Cc4cccs4)c3n2)cc1	10 µM (active)	
CCCCOC(=O)CCc1c(C)[nH]c(=O)c(C#N)c1C	inactive	
CCC1NC(=S)N(C2CCCCC2)C1=O (stereo unspecified)	inactive	
COCCNC(=O)CCCCCn1c(=S)[nH]c2ccccc2c1=O	14.1 µM (active)	
COc1cccc([C@H]2Oc3ccc(OC)cc3/C(=N\O[C@@H](C)c3cn([C@H](CO)Cc4ccccc4)nn3)[C@@H]2O)c1		-7.2% [at 11.4 µM] (inactive) and -11.9% [at 11.4 µM] (inactive)
C[C@@]1(O)CCOC(=O)C1	inactive	
OCCN1CCN(CCC=C2c3ccccc3Sc3ccc(Cl)cc32)CC1	15.8 µM (active)	
CCNC(=O)C/C(C)=N/NC(=O)C12CC3CC(CC(C3)C1)C2	inactive	
CCCCCC(=O)N1CCCC(c2nc(-c3ccc(OC)cc3)no2)C1 (stereo unspecified)	3.16 µM (active)	
CC(C)NC(=O)N1CCN(c2ccncc2S(=O)(=O)N2CCOCC2)CC1	inactive	
OCCNCCCOc1cccc(Cl)c1Cl	0.2 µM (active)	
CCC(C)(C)N=C(NC#N)Nc1cccnc1	12.6 µM (active)	
COc1cc(O)oc1C=Nc1ccc(Cl)cc1	2.24 µM (active)	
CCC(=O)Nc1ccc(C(=O)CSc2nnc(-c3ccc(O)cc3)n2CC2CCCO2)cc1OC (stereo unspecified)	inactive	
COC(=O)[C@@]1(Cc2ccccc2)[C@@H]2C(=CC(=O)[C@H]2CC(=O)C(=O)N(C)C)CN1C(=O)c1ccccc1	inactive	
Cc1noc(C)c1-c1nccc(NC2CC2)n1	0.1 µM (active)	
Cc1ccc(S(=O)(=O)N[C@H]2COC(=O)C/C=C\[C@H](C)[C@@H](NS(=O)(=O)c3ccc(C)cc3)COC(=O)C/C=C\[C@@H]2C)cc1		-10.6% [at 11.4 µM] (inactive)
CCCNC(=S)Nc1ccc(Br)cc1	7.08 µM (active)	
Cc1ncc(CO)c(CO)c1O		-13% [at 25.6 µM] (inactive)
COC(=O)CSc1ncc(OC)c(OC)n1	inactive	
N#Cc1sc2nc(-c3cccs3)cc(-c3ccc(Cl)cc3)c2c1N	1.26 µM (active)	
Cc1noc(C)c1-c1cncnc1N1CCN(C)CC1	inactive	
Fc1ccc(Nc2ccnc(-c3ccoc3)n2)cc1	1 µM (active)	

SMILES	AC50	activity, negative = inhibition
Cc1ccnc(N2C(=O)C3C4CC(C(Br)C4Br)C3C2=O)c1 (stereo unspecified)	inactive	
C[N+](C)(C)CCOC(=O)CCC(=O)OCC[N+](C)(C)C	inactive	
Cc1cc(=O)c2c(O)c(O)ccc2o1	12.6 µM (active)	
CCn1c(CC(=O)Nc2ccc(C)cc2)nnc1SCC(=O)Nc1nc(C)cs1	inactive	
O=C(Oc1ccccc1)N1CCC2(CC1)CCN(c1ncccn1)CC2	inactive	
COCCn1c(=O)c(-c2cccc(C#N)c2)nc2cnc(N3CCNCC3)nc21	10 µM (active)	
Cc1ccc(S(=O)(=O)Nc2ccccc2C=O)cc1		-16% [at 11.4 µM] (inactive)
O=C(O)C1=CCCNC1	inactive	
CC(C)CN1CCC2(CC1)CCN(S(=O)(=O)c1ccccc1)CC2	inactive	
Cc1ccc(NC(=O)Nc2ncccc2C)cc1	3.55 µM (active)	
CCOC(=O)N1CCN(S(=O)(=O)c2ccc3[nH]cc(C(=O)O)c(=O)c3c2)CC1	inactive	
N[C@@H](CSC(=O)c1ccccc1)C(=O)O		-14.7% [at 11.4 µM] (inactive)
COc1ccc(CNc2nc(-c3cccc(C#N)c3)nc3ccccc23)c(OC)c1	2.51 µM (active)	
CCCCOc1cc(C[C@@H]2CNC(=O)N2)ccc1OC	10 µM (active)	
CN(Cc1ccco1)c1ncnc2ccc(-c3ccccc3C(F)(F)F)cc12	5.01 µM (active)	
CNc1ncnc2ccc(-c3cccc(NS(C)(=O)=O)c3)cc12	0.316 µM (active)	
Cc1ccccc1NC1=C(C(=O)c2ccccc2)N(C)S(=O)(=O)c2ccccc21	inactive	
NC[C@@H]1O[C@H](C23CC4CC(CC(C4)C2)C3)Cc2c1ccc(O)c2O	inactive	
CC(C)(C)c1ccc(S(=O)(=O)/C=C\C#N)cc1	1.58 µM (active)	
O[C@@H](c1cc([C@@]23C[C@H]4CC[C@@H]2C[C@H](C4)C3)nc2c(Cl)cc(Cl)cc12)[C@@H]1CCCCN1		-10.5% [at 2.29 µM] (inactive)
Cc1cc(C)cc(N(C(=O)Cc2cccs2)C(C(=O)NC2CCCCC2)c2ccccn2)c1 (stereo unspecified)	inactive	
OC[C@@H](O)CN1CCN(c2ccccc2)CC1	inactive	
COc1cccc(CNCc2ccc(SC)cc2)c1OC	15.8 µM (active)	
N#Cc1cccc(-c2nc(NCCN3CCOCC3)c3ccccc3n2)c1	1 µM (active)	
